Columns and labels:
Experiment in all cases: log2 ratio of Biotin-Ahx-Ub-VS probe labelling (fragment/DMSO); higher = less target engagement (more negative = stronger competition), active = hit call of the paper (q ≤ 0.05, log2 ratio ≤ -1)
Details in all cases: compound concentration: 200 uM; treatment time: 3 h
[1] = target: USP9X (UniProt Q93008)
Outline: (§1)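 HEK293T lysate (495 µg per sample, in Tris/CHAPS/IGEPAL buffer with protease inhibitors) was exposed in triplicate for 3 h to fragment at 200 µM or to vehicle, then to Biotin-Ahx-Ub-VS at 0.5 µM final for 1 h. Labelled DUBs were enriched on NeutrAvidin, digested with LysC and trypsin, and analysed by diaPASEF LC-MS/MS. Spectronaut label-free quantities were normalised to the global median, and values are average log2 ratios of fragment over vehicle from an unpaired t-test. Only proteins with ≥2 unique peptides were used.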

[2] = target: UniProt O00487
Outline: as §1

[3] = target: UniProt O00507
Outline: as §1

[4] = target: UniProt P51784
Outline: as §1

[5] = target: T1, UniProt Q5T2D3
T1 sequence (whole entry): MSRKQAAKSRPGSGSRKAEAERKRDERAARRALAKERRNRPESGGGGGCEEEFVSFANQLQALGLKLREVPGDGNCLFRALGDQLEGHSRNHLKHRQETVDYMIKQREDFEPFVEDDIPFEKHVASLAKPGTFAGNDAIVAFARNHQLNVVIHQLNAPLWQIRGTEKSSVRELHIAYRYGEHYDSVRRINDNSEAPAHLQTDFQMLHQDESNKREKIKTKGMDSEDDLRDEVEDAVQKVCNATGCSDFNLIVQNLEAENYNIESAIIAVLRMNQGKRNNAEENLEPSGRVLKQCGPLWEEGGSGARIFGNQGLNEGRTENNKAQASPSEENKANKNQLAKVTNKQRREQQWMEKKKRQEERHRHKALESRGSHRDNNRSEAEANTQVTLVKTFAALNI
Outline: as §1

[6] = target: T2, UniProt Q8TE49
T2 sequence (whole entry): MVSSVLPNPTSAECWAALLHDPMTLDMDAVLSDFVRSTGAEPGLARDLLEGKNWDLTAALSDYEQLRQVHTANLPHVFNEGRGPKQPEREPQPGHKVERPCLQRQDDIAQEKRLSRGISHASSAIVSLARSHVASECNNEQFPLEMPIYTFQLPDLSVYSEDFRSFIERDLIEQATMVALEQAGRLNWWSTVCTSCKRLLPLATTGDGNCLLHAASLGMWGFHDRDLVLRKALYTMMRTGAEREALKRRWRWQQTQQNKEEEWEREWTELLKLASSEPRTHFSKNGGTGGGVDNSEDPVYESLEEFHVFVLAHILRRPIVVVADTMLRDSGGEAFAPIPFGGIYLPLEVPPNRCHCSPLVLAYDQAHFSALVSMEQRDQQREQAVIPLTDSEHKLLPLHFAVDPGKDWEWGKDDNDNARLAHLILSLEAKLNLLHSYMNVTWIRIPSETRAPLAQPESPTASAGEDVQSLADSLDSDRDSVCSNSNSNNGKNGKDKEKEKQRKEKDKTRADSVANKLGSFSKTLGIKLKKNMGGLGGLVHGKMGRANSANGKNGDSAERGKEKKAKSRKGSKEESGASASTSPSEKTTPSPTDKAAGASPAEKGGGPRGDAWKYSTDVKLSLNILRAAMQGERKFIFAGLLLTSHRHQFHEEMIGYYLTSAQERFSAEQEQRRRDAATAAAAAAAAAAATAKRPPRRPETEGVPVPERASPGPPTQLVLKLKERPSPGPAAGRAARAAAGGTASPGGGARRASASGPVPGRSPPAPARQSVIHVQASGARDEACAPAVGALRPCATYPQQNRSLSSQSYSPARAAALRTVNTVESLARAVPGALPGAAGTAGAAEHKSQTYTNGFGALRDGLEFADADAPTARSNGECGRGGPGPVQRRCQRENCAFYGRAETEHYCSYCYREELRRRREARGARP
Outline: as §1

[7] = target: T3, UniProt Q9P2H5
T3 sequence (whole entry): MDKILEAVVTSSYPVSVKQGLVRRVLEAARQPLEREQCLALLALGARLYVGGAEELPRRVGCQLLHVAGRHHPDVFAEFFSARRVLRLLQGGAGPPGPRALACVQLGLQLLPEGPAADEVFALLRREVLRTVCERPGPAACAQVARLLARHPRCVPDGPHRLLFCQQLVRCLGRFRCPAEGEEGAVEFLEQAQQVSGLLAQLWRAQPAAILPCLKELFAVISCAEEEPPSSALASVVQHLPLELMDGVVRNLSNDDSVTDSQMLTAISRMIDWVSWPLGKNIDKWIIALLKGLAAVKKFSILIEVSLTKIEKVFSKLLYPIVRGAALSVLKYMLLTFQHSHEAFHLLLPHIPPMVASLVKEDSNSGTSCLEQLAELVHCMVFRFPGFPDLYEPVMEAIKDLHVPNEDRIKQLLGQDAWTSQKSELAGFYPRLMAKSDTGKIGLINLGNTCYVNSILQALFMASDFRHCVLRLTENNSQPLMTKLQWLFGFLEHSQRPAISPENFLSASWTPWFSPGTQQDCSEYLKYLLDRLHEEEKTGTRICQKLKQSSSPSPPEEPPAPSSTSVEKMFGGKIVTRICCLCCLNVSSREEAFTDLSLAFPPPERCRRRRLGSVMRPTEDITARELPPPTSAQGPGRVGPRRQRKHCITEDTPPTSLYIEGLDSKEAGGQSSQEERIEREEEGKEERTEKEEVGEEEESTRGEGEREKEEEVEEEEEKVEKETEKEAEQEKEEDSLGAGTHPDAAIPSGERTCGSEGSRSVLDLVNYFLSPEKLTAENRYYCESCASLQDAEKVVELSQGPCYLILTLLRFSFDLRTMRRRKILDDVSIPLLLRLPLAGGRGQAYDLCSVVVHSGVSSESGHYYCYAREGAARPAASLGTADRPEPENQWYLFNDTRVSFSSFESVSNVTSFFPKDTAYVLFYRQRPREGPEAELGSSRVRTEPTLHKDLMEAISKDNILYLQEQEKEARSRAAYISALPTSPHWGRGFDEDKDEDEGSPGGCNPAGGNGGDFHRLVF
Outline: as §1

[8] = target: T4, UniProt Q9UGI0
T4 sequence (whole entry): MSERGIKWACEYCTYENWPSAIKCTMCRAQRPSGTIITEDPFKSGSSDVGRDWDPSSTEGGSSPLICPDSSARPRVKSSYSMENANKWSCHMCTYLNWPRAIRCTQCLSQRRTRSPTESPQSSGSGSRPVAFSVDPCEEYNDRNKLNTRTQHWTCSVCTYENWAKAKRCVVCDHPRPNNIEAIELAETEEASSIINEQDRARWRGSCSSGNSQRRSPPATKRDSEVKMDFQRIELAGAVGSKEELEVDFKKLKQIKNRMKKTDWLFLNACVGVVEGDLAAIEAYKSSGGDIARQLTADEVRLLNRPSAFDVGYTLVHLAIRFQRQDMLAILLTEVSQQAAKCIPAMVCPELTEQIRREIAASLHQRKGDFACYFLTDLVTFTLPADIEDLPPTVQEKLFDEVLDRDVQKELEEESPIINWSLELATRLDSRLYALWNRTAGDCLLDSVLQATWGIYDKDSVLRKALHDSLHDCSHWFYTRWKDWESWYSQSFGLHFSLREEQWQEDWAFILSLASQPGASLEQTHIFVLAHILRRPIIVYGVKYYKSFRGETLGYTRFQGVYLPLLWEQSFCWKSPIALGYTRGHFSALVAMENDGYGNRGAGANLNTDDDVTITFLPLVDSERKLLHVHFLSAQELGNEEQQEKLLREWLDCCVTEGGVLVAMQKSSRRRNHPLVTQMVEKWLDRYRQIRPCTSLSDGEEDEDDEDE
Outline: as §1

[9] = target: T5, YOD1 (UniProt Q5VVQ6)
T5 sequence (whole entry): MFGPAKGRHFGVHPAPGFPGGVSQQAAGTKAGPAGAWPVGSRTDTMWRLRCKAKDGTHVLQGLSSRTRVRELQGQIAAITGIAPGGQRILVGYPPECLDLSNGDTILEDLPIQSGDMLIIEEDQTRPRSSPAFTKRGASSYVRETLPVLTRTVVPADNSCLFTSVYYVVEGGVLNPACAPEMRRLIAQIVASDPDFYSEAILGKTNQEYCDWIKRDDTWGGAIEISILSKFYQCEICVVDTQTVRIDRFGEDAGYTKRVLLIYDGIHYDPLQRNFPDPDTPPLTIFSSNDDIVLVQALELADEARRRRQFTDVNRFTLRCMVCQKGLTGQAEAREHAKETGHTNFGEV
Outline: as §1

Measured: log2 ratio of Biotin-Ahx-Ub-VS probe labelling

Chain of UniProt O00487 (O00487 whole entry): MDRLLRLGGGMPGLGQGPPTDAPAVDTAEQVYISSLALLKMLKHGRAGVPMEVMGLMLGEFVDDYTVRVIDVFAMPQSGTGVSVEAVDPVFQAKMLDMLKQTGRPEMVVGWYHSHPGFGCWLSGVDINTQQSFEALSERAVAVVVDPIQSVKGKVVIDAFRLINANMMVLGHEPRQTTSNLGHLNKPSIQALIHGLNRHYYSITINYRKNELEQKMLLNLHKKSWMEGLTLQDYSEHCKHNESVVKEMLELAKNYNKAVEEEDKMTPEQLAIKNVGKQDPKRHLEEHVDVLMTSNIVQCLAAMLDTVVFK
Chain of USP9X (Q93008 whole entry, the tested form may be a part): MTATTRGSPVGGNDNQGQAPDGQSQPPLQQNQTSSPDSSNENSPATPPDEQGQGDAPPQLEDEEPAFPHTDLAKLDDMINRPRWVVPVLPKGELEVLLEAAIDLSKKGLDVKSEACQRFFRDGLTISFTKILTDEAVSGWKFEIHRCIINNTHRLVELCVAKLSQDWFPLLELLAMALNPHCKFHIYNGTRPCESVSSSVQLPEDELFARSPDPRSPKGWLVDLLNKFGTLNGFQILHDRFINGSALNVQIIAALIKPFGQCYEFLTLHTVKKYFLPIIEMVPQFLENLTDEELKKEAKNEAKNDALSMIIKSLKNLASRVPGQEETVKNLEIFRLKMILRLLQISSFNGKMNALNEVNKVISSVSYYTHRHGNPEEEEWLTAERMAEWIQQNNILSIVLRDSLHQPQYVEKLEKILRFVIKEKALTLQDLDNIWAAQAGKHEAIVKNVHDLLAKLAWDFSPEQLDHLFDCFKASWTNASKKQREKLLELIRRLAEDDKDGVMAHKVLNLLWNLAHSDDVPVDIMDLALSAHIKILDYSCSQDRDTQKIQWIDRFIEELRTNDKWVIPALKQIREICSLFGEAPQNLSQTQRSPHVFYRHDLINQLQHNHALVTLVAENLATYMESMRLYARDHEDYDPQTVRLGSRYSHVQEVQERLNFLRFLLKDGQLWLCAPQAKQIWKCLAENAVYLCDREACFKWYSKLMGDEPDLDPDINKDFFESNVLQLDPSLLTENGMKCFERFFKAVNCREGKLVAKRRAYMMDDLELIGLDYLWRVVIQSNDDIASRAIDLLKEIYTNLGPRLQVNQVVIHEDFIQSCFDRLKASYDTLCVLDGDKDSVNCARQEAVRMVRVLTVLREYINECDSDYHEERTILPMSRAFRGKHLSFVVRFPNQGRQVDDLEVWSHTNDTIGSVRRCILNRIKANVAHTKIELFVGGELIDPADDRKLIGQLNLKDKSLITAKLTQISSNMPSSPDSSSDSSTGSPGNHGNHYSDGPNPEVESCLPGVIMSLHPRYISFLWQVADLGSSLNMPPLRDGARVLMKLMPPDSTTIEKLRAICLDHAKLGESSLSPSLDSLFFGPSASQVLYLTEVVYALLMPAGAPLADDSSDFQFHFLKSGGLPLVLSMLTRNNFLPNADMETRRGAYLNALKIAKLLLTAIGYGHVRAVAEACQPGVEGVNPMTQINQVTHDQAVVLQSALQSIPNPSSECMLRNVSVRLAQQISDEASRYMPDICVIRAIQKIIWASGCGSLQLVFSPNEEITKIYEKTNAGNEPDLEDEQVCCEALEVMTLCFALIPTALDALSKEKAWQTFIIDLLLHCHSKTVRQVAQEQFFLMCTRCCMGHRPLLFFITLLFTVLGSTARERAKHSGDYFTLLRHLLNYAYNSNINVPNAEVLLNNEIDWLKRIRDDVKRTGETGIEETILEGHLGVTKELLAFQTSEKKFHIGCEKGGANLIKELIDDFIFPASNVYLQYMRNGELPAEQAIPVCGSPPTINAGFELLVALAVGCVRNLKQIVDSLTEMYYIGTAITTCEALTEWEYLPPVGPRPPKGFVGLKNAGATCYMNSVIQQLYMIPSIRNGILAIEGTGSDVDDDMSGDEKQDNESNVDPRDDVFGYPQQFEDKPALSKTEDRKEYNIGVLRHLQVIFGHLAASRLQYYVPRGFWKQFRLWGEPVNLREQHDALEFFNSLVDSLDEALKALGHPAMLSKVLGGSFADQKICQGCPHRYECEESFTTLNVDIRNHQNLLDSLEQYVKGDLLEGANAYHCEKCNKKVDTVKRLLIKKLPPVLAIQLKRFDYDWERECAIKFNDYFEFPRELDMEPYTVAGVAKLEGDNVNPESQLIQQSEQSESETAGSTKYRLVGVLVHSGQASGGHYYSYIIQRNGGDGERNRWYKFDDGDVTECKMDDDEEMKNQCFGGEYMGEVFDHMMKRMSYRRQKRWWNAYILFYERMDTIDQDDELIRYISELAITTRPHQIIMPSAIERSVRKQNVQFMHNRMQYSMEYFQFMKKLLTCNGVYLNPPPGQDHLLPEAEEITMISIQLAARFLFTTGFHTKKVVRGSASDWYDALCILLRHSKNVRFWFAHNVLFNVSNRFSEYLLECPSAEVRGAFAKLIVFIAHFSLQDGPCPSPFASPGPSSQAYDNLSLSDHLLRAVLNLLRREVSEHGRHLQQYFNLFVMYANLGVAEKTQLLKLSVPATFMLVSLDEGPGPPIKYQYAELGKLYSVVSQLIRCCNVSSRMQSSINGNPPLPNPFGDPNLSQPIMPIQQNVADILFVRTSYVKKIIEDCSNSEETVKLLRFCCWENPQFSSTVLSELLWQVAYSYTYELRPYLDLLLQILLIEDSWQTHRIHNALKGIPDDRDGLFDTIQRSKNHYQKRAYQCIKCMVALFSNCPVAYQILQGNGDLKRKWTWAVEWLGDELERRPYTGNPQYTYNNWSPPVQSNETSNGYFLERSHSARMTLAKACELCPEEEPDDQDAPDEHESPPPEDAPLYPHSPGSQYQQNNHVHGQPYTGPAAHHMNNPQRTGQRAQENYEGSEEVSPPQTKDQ
Chain of UniProt P51784 (P51784 whole entry): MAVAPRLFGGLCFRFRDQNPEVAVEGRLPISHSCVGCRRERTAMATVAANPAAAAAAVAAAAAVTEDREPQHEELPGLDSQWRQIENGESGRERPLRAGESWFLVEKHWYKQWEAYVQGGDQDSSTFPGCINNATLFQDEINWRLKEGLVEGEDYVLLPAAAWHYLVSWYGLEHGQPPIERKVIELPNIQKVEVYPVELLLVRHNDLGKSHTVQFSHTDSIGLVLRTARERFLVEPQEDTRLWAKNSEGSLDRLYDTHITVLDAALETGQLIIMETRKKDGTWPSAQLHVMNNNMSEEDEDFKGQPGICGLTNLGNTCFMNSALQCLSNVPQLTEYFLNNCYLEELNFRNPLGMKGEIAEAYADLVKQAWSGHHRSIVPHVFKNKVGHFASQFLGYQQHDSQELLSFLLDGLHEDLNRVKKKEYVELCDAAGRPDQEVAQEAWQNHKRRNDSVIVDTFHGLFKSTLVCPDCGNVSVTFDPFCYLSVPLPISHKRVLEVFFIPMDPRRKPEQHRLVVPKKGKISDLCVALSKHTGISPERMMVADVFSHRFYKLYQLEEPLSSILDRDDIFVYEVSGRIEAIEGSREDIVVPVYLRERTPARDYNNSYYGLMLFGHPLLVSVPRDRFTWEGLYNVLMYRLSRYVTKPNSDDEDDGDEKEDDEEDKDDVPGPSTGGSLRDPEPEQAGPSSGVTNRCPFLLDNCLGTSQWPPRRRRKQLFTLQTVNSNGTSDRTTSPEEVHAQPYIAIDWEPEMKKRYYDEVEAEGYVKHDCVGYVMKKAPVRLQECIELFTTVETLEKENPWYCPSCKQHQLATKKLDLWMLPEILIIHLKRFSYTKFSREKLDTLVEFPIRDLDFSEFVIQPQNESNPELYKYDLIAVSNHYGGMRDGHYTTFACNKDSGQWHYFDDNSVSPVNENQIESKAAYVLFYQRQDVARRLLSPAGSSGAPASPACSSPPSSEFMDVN

CCN(C(=O)CCl)C1CCCCC1
inactive: [1] -0.0791 | [2] 0.0502 | [3] 0.476 | [4] 0.0309 | [5] -0.00741 | [6] -0.32 | [7] -0.0524 | [8] 0.069 | [9] 0.333
